Assay results published in ChEMBL document CHEMBL1961873, “Compounds: GSK PKIS; Assays: Nanosyn kinase panel” (2012).
“And” between values parts separate entries of the source, which are not always exact repeats. Equal entries are not always repeated.

Experiments:
[1] = target: Tyrosine-protein kinase SYK (Homo sapiens) (UniProt P43405); details: at 1 µM
[2] = target: T1, Tyrosine-protein kinase Tec (Homo sapiens) (UniProt P42680); details: at 0.1 µM
T1 sequence (whole entry): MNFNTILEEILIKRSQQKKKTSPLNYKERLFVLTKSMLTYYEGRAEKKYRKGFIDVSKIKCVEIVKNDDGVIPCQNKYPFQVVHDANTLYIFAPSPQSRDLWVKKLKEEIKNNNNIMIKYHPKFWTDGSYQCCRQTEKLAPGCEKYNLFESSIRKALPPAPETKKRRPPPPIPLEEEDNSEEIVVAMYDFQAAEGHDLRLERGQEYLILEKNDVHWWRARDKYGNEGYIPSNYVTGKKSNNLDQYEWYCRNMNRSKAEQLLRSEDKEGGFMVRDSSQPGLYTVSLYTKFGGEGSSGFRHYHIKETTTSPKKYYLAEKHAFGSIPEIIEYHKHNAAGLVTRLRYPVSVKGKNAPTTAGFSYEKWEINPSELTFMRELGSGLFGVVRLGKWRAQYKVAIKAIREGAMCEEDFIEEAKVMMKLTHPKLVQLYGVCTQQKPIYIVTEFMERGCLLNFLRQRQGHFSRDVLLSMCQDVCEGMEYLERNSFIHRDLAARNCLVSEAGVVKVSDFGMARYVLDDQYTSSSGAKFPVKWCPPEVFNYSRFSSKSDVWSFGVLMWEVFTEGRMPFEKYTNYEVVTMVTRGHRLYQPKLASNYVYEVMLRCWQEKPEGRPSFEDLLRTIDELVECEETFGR

[3] = target: T1, Tyrosine-protein kinase Tec (Homo sapiens); details: at 1 µM
[4] = target: Angiopoietin-1 receptor (Homo sapiens) (UniProt Q02763); details: at 0.1 µM
[5] = target: Angiopoietin-1 receptor (Homo sapiens) (UniProt Q02763); details: at 1 µM
[6] = target: T2, Non-receptor tyrosine-protein kinase TNK1 (Homo sapiens) (UniProt Q13470); details: at 0.1 µM
T2 sequence (whole entry): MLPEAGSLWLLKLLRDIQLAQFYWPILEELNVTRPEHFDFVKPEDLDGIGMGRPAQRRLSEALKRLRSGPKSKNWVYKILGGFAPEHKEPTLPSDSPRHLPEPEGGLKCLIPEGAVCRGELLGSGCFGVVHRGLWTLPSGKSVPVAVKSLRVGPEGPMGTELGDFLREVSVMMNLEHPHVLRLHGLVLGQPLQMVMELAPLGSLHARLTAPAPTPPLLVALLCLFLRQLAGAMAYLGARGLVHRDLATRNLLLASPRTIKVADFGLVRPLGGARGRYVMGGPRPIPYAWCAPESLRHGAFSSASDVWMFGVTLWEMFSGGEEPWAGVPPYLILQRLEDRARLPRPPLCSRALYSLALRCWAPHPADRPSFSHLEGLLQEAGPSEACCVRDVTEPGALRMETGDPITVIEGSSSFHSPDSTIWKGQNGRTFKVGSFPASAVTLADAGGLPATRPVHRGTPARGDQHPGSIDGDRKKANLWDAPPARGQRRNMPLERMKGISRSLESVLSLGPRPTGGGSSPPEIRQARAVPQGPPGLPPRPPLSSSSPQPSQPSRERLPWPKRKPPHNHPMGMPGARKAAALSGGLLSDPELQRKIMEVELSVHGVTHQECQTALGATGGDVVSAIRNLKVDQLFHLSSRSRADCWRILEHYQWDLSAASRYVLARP

[7] = target: T2, Non-receptor tyrosine-protein kinase TNK1 (Homo sapiens); details: at 1 µM
[8] = target: Activated CDC42 kinase 1 (Homo sapiens) (UniProt Q07912); details: at 0.1 µM
[9] = target: Activated CDC42 kinase 1 (Homo sapiens) (UniProt Q07912); details: at 1 µM
[10] = target: High affinity nerve growth factor receptor (Homo sapiens) (UniProt P04629); details: at 0.1 µM
[11] = target: High affinity nerve growth factor receptor (Homo sapiens) (UniProt P04629); details: at 1 µM
[12] = target: BDNF/NT-3 growth factors receptor (Homo sapiens) (UniProt Q16620); details: at 0.1 µM
[13] = target: BDNF/NT-3 growth factors receptor (Homo sapiens) (UniProt Q16620); details: at 1 µM
[14] = target: NT-3 growth factor receptor (Homo sapiens) (UniProt Q16288); details: at 0.1 µM
[15] = target: NT-3 growth factor receptor (Homo sapiens) (UniProt Q16288); details: at 1 µM
[16] = target: T3, Tyrosine-protein kinase TXK (Homo sapiens) (UniProt P42681); details: at 0.1 µM
T3 sequence (whole entry): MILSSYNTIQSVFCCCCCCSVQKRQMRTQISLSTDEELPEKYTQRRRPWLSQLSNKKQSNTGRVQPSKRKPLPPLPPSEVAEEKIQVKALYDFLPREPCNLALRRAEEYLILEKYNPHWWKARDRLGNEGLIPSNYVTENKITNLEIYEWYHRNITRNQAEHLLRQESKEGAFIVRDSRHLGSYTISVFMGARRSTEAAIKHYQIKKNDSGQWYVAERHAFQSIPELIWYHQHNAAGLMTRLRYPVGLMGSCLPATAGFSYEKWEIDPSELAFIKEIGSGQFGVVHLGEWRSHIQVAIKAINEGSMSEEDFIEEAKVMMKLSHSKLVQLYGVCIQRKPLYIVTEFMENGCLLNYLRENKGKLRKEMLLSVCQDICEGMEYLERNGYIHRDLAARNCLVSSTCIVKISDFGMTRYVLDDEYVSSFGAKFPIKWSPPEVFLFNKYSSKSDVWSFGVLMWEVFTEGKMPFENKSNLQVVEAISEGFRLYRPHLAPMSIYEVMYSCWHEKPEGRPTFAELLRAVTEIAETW

[17] = target: T3, Tyrosine-protein kinase TXK (Homo sapiens); details: at 1 µM
[18] = target: Non-receptor tyrosine-protein kinase TYK2 (Homo sapiens) (UniProt P29597); details: at 0.1 µM;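 note: each value is a mean of the inhibition readings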
[19] = target: T4, Dual specificity protein kinase TTK (Homo sapiens) (UniProt P33981); details: at 1 µM;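 note: reported figures are mean TTK inhibition at 1 µM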
T4 sequence (whole entry): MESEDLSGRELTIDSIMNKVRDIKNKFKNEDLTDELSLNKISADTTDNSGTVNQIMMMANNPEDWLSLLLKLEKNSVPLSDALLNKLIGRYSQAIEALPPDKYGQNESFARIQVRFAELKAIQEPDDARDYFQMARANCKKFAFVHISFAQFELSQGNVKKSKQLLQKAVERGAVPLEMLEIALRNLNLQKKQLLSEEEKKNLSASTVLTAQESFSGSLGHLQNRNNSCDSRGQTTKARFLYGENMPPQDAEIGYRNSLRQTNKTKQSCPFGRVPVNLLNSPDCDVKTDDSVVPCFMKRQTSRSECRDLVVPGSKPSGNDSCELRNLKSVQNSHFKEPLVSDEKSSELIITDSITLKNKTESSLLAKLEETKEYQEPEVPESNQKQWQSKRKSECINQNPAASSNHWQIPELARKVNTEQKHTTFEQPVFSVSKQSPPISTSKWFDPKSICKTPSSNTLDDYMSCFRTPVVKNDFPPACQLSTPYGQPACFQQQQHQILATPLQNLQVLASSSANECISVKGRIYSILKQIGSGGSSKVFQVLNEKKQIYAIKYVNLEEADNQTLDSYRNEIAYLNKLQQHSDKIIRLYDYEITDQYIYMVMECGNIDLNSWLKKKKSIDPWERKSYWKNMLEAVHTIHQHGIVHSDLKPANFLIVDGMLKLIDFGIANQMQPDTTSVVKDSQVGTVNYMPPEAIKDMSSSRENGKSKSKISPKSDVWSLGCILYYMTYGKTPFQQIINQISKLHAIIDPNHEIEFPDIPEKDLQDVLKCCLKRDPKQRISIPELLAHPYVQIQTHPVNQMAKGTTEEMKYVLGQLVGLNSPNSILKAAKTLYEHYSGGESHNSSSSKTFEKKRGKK

[20] = target: T5, Aurora kinase A (Homo sapiens) (UniProt O14965); details: at 0.1 µM;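 note: each reported value is a mean percent inhibition of Aurora-A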
T5 sequence (whole entry): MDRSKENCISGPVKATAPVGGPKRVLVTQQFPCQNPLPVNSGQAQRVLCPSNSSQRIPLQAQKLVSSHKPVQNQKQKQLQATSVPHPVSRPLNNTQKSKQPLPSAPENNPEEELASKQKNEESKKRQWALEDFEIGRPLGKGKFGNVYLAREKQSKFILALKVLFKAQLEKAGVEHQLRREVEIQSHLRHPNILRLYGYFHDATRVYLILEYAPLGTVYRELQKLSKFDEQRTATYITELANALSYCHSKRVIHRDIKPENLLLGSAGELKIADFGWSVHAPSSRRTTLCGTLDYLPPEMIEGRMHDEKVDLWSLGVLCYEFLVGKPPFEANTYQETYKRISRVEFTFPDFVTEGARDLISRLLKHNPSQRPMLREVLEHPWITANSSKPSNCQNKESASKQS

Chain of High affinity nerve growth factor receptor (Homo sapiens) (P04629 33-796 limits assumed): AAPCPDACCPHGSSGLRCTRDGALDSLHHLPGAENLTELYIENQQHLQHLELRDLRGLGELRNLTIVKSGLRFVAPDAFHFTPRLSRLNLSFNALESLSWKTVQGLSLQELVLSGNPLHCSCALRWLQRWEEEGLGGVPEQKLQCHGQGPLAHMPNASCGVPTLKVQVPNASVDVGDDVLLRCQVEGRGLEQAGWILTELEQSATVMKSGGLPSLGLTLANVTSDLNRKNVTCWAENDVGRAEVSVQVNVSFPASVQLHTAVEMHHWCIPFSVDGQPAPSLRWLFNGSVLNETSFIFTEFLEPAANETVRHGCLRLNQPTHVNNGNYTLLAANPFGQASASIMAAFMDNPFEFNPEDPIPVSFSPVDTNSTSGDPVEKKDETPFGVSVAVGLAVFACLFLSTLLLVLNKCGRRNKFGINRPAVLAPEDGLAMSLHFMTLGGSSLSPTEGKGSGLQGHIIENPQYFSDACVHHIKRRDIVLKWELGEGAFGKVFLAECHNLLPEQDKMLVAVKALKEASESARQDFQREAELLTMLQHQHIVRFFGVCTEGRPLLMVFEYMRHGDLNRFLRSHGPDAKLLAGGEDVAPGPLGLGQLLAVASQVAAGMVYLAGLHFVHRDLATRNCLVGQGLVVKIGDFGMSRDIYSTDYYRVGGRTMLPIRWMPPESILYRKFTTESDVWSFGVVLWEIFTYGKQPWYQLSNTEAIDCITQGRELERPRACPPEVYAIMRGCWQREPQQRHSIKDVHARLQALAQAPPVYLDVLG
Chain of BDNF/NT-3 growth factors receptor (Homo sapiens) (Q16620 32-822 limits assumed): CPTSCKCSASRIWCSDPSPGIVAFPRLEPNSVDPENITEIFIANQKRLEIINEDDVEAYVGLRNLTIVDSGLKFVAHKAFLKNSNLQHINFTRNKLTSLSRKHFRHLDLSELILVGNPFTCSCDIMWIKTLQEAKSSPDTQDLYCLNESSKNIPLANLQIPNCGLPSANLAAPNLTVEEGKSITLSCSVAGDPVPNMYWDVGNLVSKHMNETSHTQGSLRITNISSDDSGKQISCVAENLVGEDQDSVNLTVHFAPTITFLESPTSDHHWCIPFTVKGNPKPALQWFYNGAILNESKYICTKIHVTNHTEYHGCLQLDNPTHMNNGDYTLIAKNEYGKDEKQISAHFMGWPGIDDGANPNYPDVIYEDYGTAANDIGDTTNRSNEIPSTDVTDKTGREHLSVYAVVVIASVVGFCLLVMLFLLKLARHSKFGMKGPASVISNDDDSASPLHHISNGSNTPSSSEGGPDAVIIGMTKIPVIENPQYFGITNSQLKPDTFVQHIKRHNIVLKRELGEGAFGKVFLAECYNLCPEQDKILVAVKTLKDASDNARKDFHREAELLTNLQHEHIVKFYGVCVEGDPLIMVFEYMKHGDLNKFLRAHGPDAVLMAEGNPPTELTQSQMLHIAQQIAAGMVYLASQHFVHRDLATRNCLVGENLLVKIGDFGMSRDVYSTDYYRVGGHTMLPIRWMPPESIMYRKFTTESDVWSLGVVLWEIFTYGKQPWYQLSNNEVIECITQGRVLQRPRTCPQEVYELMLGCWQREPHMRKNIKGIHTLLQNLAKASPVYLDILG
Chain of Activated CDC42 kinase 1 (Homo sapiens) (Q07912 whole entry, looked up): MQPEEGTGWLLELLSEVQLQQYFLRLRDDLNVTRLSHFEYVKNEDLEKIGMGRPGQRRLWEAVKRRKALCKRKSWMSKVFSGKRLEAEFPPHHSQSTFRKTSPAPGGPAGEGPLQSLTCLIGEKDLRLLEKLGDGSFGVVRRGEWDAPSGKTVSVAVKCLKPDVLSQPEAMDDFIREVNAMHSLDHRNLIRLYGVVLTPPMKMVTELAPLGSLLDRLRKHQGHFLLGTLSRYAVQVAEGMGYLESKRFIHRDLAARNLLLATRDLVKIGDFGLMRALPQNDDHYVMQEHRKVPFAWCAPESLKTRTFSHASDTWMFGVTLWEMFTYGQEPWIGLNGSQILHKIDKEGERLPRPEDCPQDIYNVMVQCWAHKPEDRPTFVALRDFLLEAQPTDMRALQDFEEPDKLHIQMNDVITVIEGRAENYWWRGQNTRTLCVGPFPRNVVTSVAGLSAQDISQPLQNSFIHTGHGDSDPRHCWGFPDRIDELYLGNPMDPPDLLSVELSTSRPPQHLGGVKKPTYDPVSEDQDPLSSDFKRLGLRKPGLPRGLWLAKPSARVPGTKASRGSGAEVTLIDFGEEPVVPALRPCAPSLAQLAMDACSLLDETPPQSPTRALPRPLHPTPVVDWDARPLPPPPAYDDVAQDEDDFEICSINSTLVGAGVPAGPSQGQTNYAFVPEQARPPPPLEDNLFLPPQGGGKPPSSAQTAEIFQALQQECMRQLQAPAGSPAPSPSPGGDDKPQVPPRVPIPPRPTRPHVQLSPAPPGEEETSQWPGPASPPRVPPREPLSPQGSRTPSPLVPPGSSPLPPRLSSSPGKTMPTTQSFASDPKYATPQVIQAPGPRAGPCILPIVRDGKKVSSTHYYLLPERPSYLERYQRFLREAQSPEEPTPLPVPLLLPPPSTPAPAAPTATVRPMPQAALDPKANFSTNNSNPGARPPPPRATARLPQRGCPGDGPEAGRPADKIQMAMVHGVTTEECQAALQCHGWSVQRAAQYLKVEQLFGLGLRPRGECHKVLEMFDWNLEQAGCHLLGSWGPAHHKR
Chain of NT-3 growth factor receptor (Homo sapiens) (Q16288 32-839 limits assumed): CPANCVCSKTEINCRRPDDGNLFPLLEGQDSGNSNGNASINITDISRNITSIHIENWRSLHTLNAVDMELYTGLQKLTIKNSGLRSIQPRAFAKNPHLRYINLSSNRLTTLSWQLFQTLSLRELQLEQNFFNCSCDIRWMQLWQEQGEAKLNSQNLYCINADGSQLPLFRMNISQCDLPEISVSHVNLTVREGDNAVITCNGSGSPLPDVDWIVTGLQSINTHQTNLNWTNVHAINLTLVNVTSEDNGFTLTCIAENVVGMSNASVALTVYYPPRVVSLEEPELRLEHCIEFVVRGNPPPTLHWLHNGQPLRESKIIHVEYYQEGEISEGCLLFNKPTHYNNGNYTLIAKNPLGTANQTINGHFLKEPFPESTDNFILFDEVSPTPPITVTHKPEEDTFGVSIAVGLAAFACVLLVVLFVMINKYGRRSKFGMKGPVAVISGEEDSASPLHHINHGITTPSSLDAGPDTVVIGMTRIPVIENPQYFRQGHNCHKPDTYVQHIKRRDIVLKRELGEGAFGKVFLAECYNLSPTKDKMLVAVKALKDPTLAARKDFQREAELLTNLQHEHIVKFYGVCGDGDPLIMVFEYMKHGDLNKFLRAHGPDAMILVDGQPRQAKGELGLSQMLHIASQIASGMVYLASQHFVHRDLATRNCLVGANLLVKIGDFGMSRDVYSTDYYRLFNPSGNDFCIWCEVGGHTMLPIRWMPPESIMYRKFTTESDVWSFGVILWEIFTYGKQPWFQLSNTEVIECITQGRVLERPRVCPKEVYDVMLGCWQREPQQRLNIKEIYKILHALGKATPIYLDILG
Chain of Angiopoietin-1 receptor (Homo sapiens) (Q02763 whole entry): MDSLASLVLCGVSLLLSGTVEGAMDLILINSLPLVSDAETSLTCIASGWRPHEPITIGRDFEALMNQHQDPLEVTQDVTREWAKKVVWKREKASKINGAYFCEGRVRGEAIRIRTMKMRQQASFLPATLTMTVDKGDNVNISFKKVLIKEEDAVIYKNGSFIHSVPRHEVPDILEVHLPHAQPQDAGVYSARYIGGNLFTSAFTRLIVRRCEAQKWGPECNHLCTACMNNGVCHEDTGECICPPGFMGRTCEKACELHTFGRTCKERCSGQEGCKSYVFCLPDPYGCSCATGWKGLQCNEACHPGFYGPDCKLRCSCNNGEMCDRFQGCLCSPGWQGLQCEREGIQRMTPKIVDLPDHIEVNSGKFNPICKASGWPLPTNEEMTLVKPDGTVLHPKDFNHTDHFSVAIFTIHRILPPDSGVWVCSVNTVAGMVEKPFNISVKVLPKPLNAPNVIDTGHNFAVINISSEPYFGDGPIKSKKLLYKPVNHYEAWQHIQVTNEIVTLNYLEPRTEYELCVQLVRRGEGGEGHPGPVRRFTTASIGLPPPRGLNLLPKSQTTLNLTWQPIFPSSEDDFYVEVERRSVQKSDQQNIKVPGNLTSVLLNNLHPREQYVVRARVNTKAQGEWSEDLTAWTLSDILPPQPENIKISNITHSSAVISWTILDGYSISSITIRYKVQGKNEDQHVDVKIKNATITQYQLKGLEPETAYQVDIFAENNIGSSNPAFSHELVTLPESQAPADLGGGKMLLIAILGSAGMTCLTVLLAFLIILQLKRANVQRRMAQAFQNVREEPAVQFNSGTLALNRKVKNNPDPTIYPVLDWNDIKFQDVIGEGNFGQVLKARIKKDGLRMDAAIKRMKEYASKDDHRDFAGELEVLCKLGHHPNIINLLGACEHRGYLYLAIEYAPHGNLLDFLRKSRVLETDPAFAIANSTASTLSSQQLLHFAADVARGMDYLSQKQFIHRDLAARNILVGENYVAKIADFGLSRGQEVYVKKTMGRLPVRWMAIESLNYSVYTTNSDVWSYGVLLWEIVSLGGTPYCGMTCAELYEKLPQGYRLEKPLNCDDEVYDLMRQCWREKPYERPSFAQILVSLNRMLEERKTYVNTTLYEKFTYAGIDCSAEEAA

Row | Compound | inhibition [1] | inhibition [2] | inhibition [3] | inhibition [4] | inhibition [5] | inhibition [6] | inhibition [7] | inhibition [8] | inhibition [9] | inhibition [10] | inhibition [11] | inhibition [12] | inhibition [13] | inhibition [14] | inhibition [15] | inhibition [16] | inhibition [17] | inhibition [18] | inhibition [19] | inhibition [20]
1 | CN(C)CCNC(=O)Nc1ccc(N(C)c2ccnc(Nc3ccc(CS(C)(=O)=O)cc3)n2)cc1 | -4.22% | 5.73% | 14.7% | 2.91% | 12.6% | 12.7% | 47.1% | 1.49% | 4.15% | 1.76% | 7.1% | 2.82% | 9.09% | 4.45% | 11.9% | 8.39% | 34.3% | -2.14% | 11.4% | 13.7%
2 | Cc1cc(O)cc(C)c1/C=C/c1cncc(C(=O)OC(C)(C)C)c1 | 0.64% | 5.96% | 30.2% | 2.09% | 3.67% | 2.08% | 15.7% | 1.33% | 4.9% | 3.36% | 2.95% | 2.88% | 5.2% | 2.87% | 5.85% | 8.06% | 36.9% | -0.75% | 4.42% | 2.02%
3 | CC(C)c1ccc(-c2cc(-c3c[nH]nc3-c3ccccn3)ccn2)cc1 | 1.09% | 2.3% | 2.11% | 4.71% | 6.64% | 0.85% | -0.32% | 0.23% | 0.19% | 0.99% | 2.9% | 0.33% | 2.07% | 0.32% | 1.76% | 2.1% | 2.05% | 0.66% | 11.3% | 1.03%
4 | Fc1ccc(Nc2nccc(-c3c(-c4ccc(C(F)(F)F)cc4)nn4ncccc34)n2)cc1F | -0.68% | 4.32% | 6.72% | 1.72% | 1.95% | 3.85% | -0.46% | 1.2% | 0.83% | 2.39% | 1.59% | 2.27% | 2.56% | 3.55% | 2.83% | 2.95% | 4.27% | -3.95% | 8.25% | 3.59%
5 | O=C(O[C@H]1CN[C@H](C#Cc2cc3ncnc(Nc4ccc(OCc5cccc(F)c5)c(Cl)c4)c3s2)C1)N1CCOCC1 | -2.54% | 5.08% | 4.41% | 2.8% | 7.75% | 4.45% | 21.9% | 2.09% | 2.88% | 1.47% | 0.52% | 3.03% | 5.79% | 2.99% | 7.73% | 1.89% | 1.16% | -6.96% | 13% | 1.79%
6 | COc1cccc(-n2ncc3c(N/N=C/c4ccc(C(=O)NCCN(C)C)cc4)ncnc32)c1 | 5.44% | 4.74% | 19.6% | 8.62% | 46.4% | 25.4% | 68.3% | 2.34% | 13.2% | 6.69% | 12.1% | 5.53% | 26.5% | 3.96% | 20.7% | 7.49% | 29.4% | -5.03% | 11.6% | 8.37%
7 | CN1CCN(Cc2ccc(-c3cc4ncnc(Nc5ccc(OCc6cccc(F)c6)c(Cl)c5)c4s3)o2)CC1 | -0.79% and 0.39% | 0.53% and 4.75% | 4.67% and 6.65% | 4.14% and 4.04% | 16.7% and 17.8% | 2.88% and 6.1% | 18.5% and 23.1% | 1.15% and 2.06% | 2.33% and 3.5% | 1.64% and -0.7% | 3.16% and 2.15% | 3.04% and 3.64% | 2.54% and 4.97% | 2.27% and 4.29% | 3.84% and 5.78% | -1.05% and 3.1% | 5.76% and 4.28% | -2.41% and -3.9% | 8.37% and 11.4% | 1.75% and 2.97%
8 | COc1ccc(Nc2ncc(-c3ccccc3)o2)cc1OC | 0.42% | 2.91% | 9.41% | 2.1% | 8.87% | 5.16% | 26.8% | -0.28% | 2.05% | -1.61% | 14.1% | 2.88% | 27.1% | 2.7% | 27.1% | 4.28% | 17.8% | 0.66% | 1.06% | 9.76%
9 | Nc1ncnc2occ(-c3ccc(NC(=O)Nc4cc(C(F)(F)F)ccc4F)cc3)c12 | -9.91% | 3.07% and -2.99% | 5.25% and -1.81% | 63.7% and 59.4% | 79% and 80.6% | 10.7% and 2.54% | 50% and 25.8% | 1.25% and -0.32% | 2.06% and -0.97% | 57.1% and 36.6% | 89.2% and 97% | 54.8% and 40.6% | 90.7% and 88.5% | 52.9% and 39.5% | 92.8% and 85.3% | 3.14% and 1.59% | 5.09% and 0.12% | -1.29% and 0.57% | 21.4% and 7.71% | 3.16% and -1.11%
